Source: PubChem BioAssay

Assay: Plasmodium falciparum growth inhibition, primary screen, strain 3D7, DAPI fluorescence, 100 nL (AID 1184);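 also: parasites grown inside human red blood cells in medium with human serum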
Conditions: P. falciparum 3D7 growth, 3 d, higher = more signal

| Compound | z-score |
| --- | --- |
| CO[C@@H]1COC(=O)[C@@H](C)COC(=O)[C@@H](C)NC(=O)CC=C[C@@H]1C | -1.52 |
| CCOC(=O)[C@H](CC(C)C)NC(=O)CCC1CC(OC(=O)NCc2cccc3ccccc23)CC2(CCCC(COC(=O)NCCc3ccc(Cl)cc3)O2)O1 (stereo partly specified) | -1.61 |
| COc1ccc(O[C@@H]2[C@H](O)CO[C@@H]2C=Cc2ccccc2)cc1 | -0.971 |
| O=C1C2=CC[C@H]3C(=O)N(c4cccc(Oc5ccccc5)c4)C(=O)[C@H]3[C@H]2[C@H](O)[C@@H]2O[C@H]12 | 0.86 |
| O=C1C=C[C@@H](O)[C@@H]2[C@@H]3C(=O)N(C[C@@H]4CCCO4)C(=O)[C@@H]3CC[C@@H]12 | 0.0136 |
| CO[C@H]1COC(=O)[C@H](C)NC(=O)CC=C[C@@H](C)[C@H](OC)COC(=O)[C@@H](OCc2ccccc2)C=C[C@@H]1C | 0.112 |
| CCOC(=O)[C@H](CC(C)C)NC(=O)CCC1CC(OC(=O)NCCc2ccc(F)cc2)CC2(CCCC(COC(=O)NCCc3ccc(Cl)cc3)O2)O1 (stereo partly specified) | -1.9 |
| CCN1C(=O)[C@@H]2[C@H]3C(=CC[C@@H]2C1=O)C1(OCCCO1)[C@H]1O[C@H]1[C@H]3O | -1.63 |
| CCOC(=O)[C@H](CC(C)C)NC(=O)CCC1CC(OC(=O)NCc2cccc3ccccc23)CC2(CCCC(COC(=O)NCCOc3ccccc3)O2)O1 (stereo partly specified) | -1.81 |
| COC(=O)CC=C[C@@H](C)[C@@H](C=NO[C@@H]1O[C@H](COC(C)=O)[C@@H](OC(C)=O)[C@H](OC(C)=O)[C@H]1OC(C)=O)OC | -0.0925 |
| CCOC(=O)NN=C1C[C@@H](O)[C@@H](O)[C@@H]2[C@@H]3C(=O)N(Cc4ccccc4)C(=O)[C@@H]3CC[C@H]12 | -0.179 |
| Cc1cc2c(nc1C)CCCN2CC(O)CN1CCCc2nc(C)c(C)cc21 | -0.958 |
| COc1ccc(COC(=O)NN=C2C[C@@H](O)[C@@H](O)[C@@H]3[C@@H]4C(=O)N(C5CCCCC5)C(=O)[C@@H]4CC[C@H]23)cc1 | -0.336 |
| COC(=O)CC=C[C@@H](C)[C@@H](C=NOCC[C@@H]1C=C[C@H](OC(C)=O)[C@@H](COC(C)=O)O1)NS(=O)(=O)c1ccc(C)cc1 | 0.0783 |
| CO[C@@H]1C=CCC(=O)N2CCC[C@H]2C(=O)OC[C@@H](C)C(=O)OC[C@H]1C | 0.432 |
| C=CC[C@@H]1C=C[C@H](ON=C(C)CCC(=O)OC[C@H]2O[C@H](C#Cc3ccccc3)C=C[C@@H]2Oc2ccc(C)cc2)[C@@H](CO)O1 | 0.37 |
| CC(CCC(=O)OC[C@H]1O[C@H](C#Cc2ccccc2)C=C[C@@H]1Oc1ccc(C)cc1)=NO[C@H](C)c1cn([C@H](CO)Cc2ccccc2)nn1 | -0.563 |
| CON=CC[C@@H]1C=C[C@H](OC(C)=O)[C@@H](COC(C)=O)O1 | 1.2 |

| Compound | z-score |
| --- | --- |
| CO[C@@H]1COC(=O)CC=C[C@@H](C)[C@@H]2C=C[C@H](O)[C@@H](COC(=O)CC=C[C@H]1C)O2 | 0.338 |
| CCCCC#C[C@@H]1C=C[C@H](OC(C)=O)[C@@H](COC(C)=O)O1 | 0.247 |
| C#CCCCON=C1C[C@@H](O)[C@@H](O)[C@@H]2[C@@H]3C(=O)N(c4cccc(Oc5ccccc5)c4)C(=O)[C@@H]3CC[C@H]12 | 0.63 |
| Cn1c(=O)n2n(c1=O)[C@H]1[C@H](O)[C@@H]3O[C@@H]3C(=NOCc3ccccc3)[C@H]1CC2 | 0.769 |
| CCOC(=O)C1=NO[C@]2(C=C(Br)C3(OCCCO3)[C@H]3O[C@H]32)C1 | 0.99 |
| CCN1C(=O)[C@H]2[C@H]3[C@H](O)[C@H](O)CC(=NOC[C@H]4O[C@H](c5ccccc5)C=C[C@@H]4Oc4ccc(OC)cc4)[C@@H]3CC[C@H]2C1=O | 0.188 |
| Cc1ccc(S(=O)(=O)NC(CCc2ccccc2)CC(=O)C(C)(C)C)cc1 (stereo unspecified) | -0.268 |
| O=C1CCCC=C1C(O)CCCCBr (stereo unspecified) | -1.76 |
| C[C@@H](c1ccccc1)N1C(=O)[C@H]2[C@H]3[C@H](O)[C@H](O)CC(=NO[C@@H]4O[C@H](CO)[C@@H](O)[C@H](O)[C@H]4O)[C@@H]3CC[C@H]2C1=O | -2.33 |
| C#CCCCON=C1C[C@@H](O)[C@@H](O)[C@@H]2[C@@H]3C(=O)N(c4ccc(F)cc4F)C(=O)[C@@H]3CC[C@H]12 | -0.0103 |
| C#CCCCON=C1[C@H]2CCn3c(=O)n(C)c(=O)n3[C@H]2[C@H](O)[C@@H]2O[C@H]12 | 0.275 |
| CC(C)=CCCC(C)=CCON=C1C[C@@H](O)[C@@H](O)[C@@H]2[C@@H]3C(=O)N(C(C)(C)C)C(=O)[C@@H]3CC[C@H]12 | 1.46 |
| CO[C@H]1COC(=O)CC=C[C@@H](C)[C@H](OC)COC(=O)[C@@H]2CCCN2C(=O)CC=C[C@@H]1C | 0.095 |
| CCOC(=O)NN=C1C[C@@H](O)[C@@H](O)[C@@H]2[C@@H]3C(=O)N(c4cccc(Oc5ccccc5)c4)C(=O)[C@@H]3CC[C@H]12 | 0.275 |
| O=C1[C@H]2[C@H]3[C@H](O)[C@H](O)CC(=NOCc4ccccc4)[C@@H]3CC[C@H]2C(=O)N1c1ccc(F)cc1F | -0.545 |
| Cn1c(=O)n2n(c1=O)[C@H]1[C@H](O)[C@@H]3O[C@@H]3C(=O)[C@H]1CC2 | 0.551 |
| CCCNC(=O)OC[C@H]1O[C@H](c2ccccc2)C=C[C@@H]1Oc1ccc(OC)cc1 | 0.284 |
| CC(C)CCN1CCc2nc(COc3ccccc3)c3c(c2C1)CO[C@@H](C)C3 | 0.329 |
